Source: the supplement of paper PMC6555819

Key:
Assay in all cases: PBM binding z-score (relative to random genomic background probes); higher = stronger binding; sequences stand for … in GC…GCGATTGACAGCGTAGAATGAAGG
[1] = tested on: FXR:RXRa (NR concentration 270 nM, RXRa partner concentration 90 nM)
Method in brief: (§1)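 Each nuclear receptor dimer, without ligand, was incubated for 1 h on custom Agilent 4×180K protein-binding microarrays. Binding was detected with antibodies against each partner (one per run), and scanned fluorescence was regression-normalized. The binding z-scores are referenced to random human genomic background probes.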

[2] = tested on: LXRa:RXRa (NR concentration 270 nM, RXRa partner concentration 90 nM)
Method in brief: as §1

[3] = tested on: LXRa homodimer (NR concentration 270 nM)
Method in brief: as §1

[4] = tested on: LXRb:RXRa (NR concentration 270 nM, RXRa partner concentration 90 nM)
Method in brief: as §1

[5] = tested on: LXRb homodimer (NR concentration 270 nM)
Method in brief: as §1

[6] = tested on: PPARa:RXRa (NR concentration 270 nM, RXRa partner concentration 90 nM)
Method in brief: as §1

[7] = tested on: PPARg:RXRa (NR concentration 180 nM, RXRa partner concentration 90 nM)
Method in brief: as §1

[8] = tested on: PPARg:RXRa 270nM:90nM, anti-RXR (NR concentration 270 nM, RXRa partner concentration 90 nM)
Method in brief: as §1

[9] = tested on: PPARg:RXRa 30nM:10nM, anti-RXR (NR concentration 30 nM, RXRa partner concentration 10 nM)
Method in brief: as §1

[10] = tested on: PPARg:RXRa 90nM:30nM, anti-RXR (NR concentration 90 nM, RXRa partner concentration 30 nM)
Method in brief: as §1

[11] = tested on: PPARg:RXRa DBDmut IVT, anti-RXR (DBD mutation: RXRa K156A/R161A, NR concentration 270 nM, RXRa partner concentration 90 nM)
Method in brief: as §1

[12] = tested on: PPARg:RXRa IVT, anti-PPARg (NR concentration 270 nM, RXRa partner concentration 90 nM)
Method in brief: as §1

[13] = tested on: PPARg DBDmut:RXRa IVT, anti-PPARg (DBD mutation: PPARg1 K132A/R137A, NR concentration 270 nM, RXRa partner concentration 90 nM)
Method in brief: as §1

[14] = tested on: PPARg DBDmut IVT, anti-PPARg (DBD mutation: PPARg1 K132A/R137A, NR concentration 270 nM)
Method in brief: as §1

[15] = tested on: PPARg homodimer (NR concentration 180 nM)
Method in brief: as §1

[16] = tested on: PXR:RXRa (NR concentration 270 nM, RXRa partner concentration 90 nM)
Method in brief: as §1

[17] = tested on: PXR homodimer (NR concentration 270 nM)
Method in brief: as §1

[18] = tested on: RARa:RXR (NR concentration 270 nM, RXRa partner concentration 90 nM)
Method in brief: as §1

[19] = tested on: RARa homodimer (NR concentration 270 nM)
Method in brief: as §1

[20] = tested on: RARb:RXRa (NR concentration 270 nM, RXRa partner concentration 90 nM)
Method in brief: as §1

Sequence	PBM binding z-score [1]	PBM binding z-score [2]	PBM binding z-score [3]	PBM binding z-score [4]	PBM binding z-score [5]	PBM binding z-score [6]	PBM binding z-score [7]	PBM binding z-score [8]	PBM binding z-score [9]	PBM binding z-score [10]	PBM binding z-score [11]	PBM binding z-score [12]	PBM binding z-score [13]	PBM binding z-score [14]	PBM binding z-score [15]	PBM binding z-score [16]	PBM binding z-score [17]	PBM binding z-score [18]	PBM binding z-score [19]	PBM binding z-score [20]
ATCTCTAGGTAAAAGGTCAGTGAATCCCGAGGAT	3.03	3.55	1.43	3.07	1.09	6.09	9.92	8.92	8.03	9.78	3.67	5.64	1.49	2.13	2.81	3.49	0.63	4.68	1.9	4.56
ACTATTAGTTGACTTAGGGCAAACGATACGACGC	0.00537	0.0216	0.165	0.185	0.529	0.325	1.17	0.319	0.276	0.322	0.0351	0.568	1.39	1.52	0.392	0.274	0.0698	0.533	0.0866	0.712
CCTGCTAGGTCAATGGTCAGCCAAAGCAGCTCGC	2.77	2.02	0.0245	1.36	-0.223	3.1	5.04	5.03	2.96	5.02	4.18	3.97	-0.884	-0.321	1.16	0.76	-0.543	1.52	-0.219	3.77
CCGAGTAGGTTAAGGGGCATTCAGGCAACGGTGA	0.765	0.894	-0.155	1.02	-0.297	3.51	6.06	6.42	4.16	6.65	3.63	4.08	-0.405	-0.995	0.976	0.49	0.0402	1.39	0.293	1.51
TTACCAAGGTGAAGGCCGTTGATCCCTCTGTAGA	0.294	0.227	-0.606	0.138	-0.941	1.33	0.354	1.33	0.659	0.916	1.67	2.18	-0.266	0.1	0.061	0.0988	-0.493	0.33	-0.621	1.34
CTCGAACGGTCGTGCTCAGGTGAGTATACCAAAC	-0.183	-0.208	-0.21	-0.274	-0.517	-0.309	-0.285	-0.662	-0.759	-1.01	0.143	-0.0947	-0.8	-0.726	0.0744	-0.455	-0.32	-0.252	-0.56	0.781
GAGACAGGGTCAGCTAGAGGCCAGAGTATGGAAA	4.45	2.53	-0.421	2.21	-1.18	4.46	2.91	2.82	0.35	1.21	0.507	1.1	-0.524	-0.747	3.57	3.34	0.373	4.73	0.0826	4.09
CCGACTGGGGCAGAAAGGTTCCCATACCATCCGG	-0.722	-0.705	-0.526	-0.996	-1.27	-0.271	0.412	0.198	-0.842	-0.499	1.45	0.893	-0.887	-1.78	-0.509	-0.725	-0.638	-0.53	-0.395	0.328
AGAATGAGGTTATTCGTAGATCAGGGAAGAAAGT	2.59	2.61	0.0908	1.87	-0.0255	3.43	1.64	1.83	0.552	1.2	2.54	2.22	0.846	0.521	0.454	1.44	0.494	1.98	0.0936	1.36
CGAACTAGGTCAGAACAGGACAGCGAAGGATGAT	1.13	0.841	-0.226	0.393	-0.43	3.3	5.21	4.4	1.79	3.38	6.88	7.17	2.58	2.2	1.18	0.861	-0.18	1.86	0.0245	2.88
TCTGCTAGGTCATTTGGTCAGCTAACGAGCTGCC	4.28	3.21	1.04	2.03	1.81	3.19	1.97	3.11	1.64	2.37	3.73	3.88	3.37	1.7	1.5	1.46	-0.592	2.1	-1.02	3.62
ACTTACGGGTCAACGATGTTATAGCACGCGTATA	6.28	4.04	0.405	3.64	0.787	5.53	4.83	5.13	2.07	3.75	3.44	3.78	1.72	1.54	2.59	3.49	0.444	4.41	0.951	4.09
GCTTACGGGTCAAAGGTTATAGCATGAATAGAAT	7.45	5.9	0.64	6.1	0.563	6.96	11.1	9.42	9.01	9.91	4.91	5.87	1.16	0.991	2.12	6.26	0.29	8.55	0.989	4.79
TACCCTAGGTCATGCGGGCCAGTATAGTGTCGGC	4.4	6.5	8.1	3.42	2.52	3.62	3.01	2.92	0.448	1.71	1.96	3.63	0.136	-0.0789	0.581	1.72	0.593	2.37	0.299	3.93
